This note sets out measurements from PubChem BioAssay (NCI).

The panel holds about 83,000 compounds, 20% with a hit somewhere; the sample as a whole holds those more often.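 Values shown are percent growth following 48 h exposure of cells in 96-well plates to a single concentration of compound; below 10 was considered active.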 Values without a mark were called inactive. Activity calls are given as the source filed them.

The test system of the assay is HL-60(TB) leukemia. Put plainly: NCI-60 one-dose screen, 48 h (100 = growth as untreated, 0 = no growth, -100 = all killed). To be noted: 10 µM unless noted.
Regarding `COc1cc(-c2nc(SCCC(C)C)nc(Nc3ccc(S(N)(=O)=O)cc3)c2C#N)cc(OC)c1OC`, the growth was -18.9% (active).
To `CC1(C)NCCC[C@]2(C)[C@H]3CC(=O)[C@H]4[C@@H]5C[C@](C)(CO)CC[C@]5(C)CC[C@@]4(C)[C@]3(C)CC[C@@H]12` belongs 102%.
To `CCN1C(=O)N(CC)C2C1N=C(SC)N2/N=C/C=C/c1ccccc1OC` (stereo not given) belongs -13.4% (active); to `C[N+](C)(C)c1ncnc2[n-]cnc12`, 103%.
Next, `O=[N+]([O-])c1ccc(N/N=C\c2ccccc2[N+](=O)[O-])nc1`: 109%; `Cc1ccc([N+](=O)[O-])c(C)n1`: 115%.
Take `COc1ccc2c(c1)N(CCO)C1=C(C(=O)OC1)C2c1cccc(Br)c1` (stereo not given): the growth was -26.3% (active).
With `CN1C(=O)N(C)C2Nn3c(s/c(=C4\C(=O)N(CCc5ccccc5)c5ccccc54)c3=O)=NC21` (stereo not given), the growth is 56.9%.
To `COS(=O)(=O)c1ccc(Br)cc1` belongs 122%; to `Cc1nc2ccccc2n1CC1NC(=O)NC1=O` (stereo not given), 95.1%; to `Nc1c2c(c(O)c3c1=C(CO)C=N3)=NCCS2=O` (stereo not given), -42.1% (active).
Next, `O=C(O)c1ccc([N+](=O)[O-])cc1S(=O)(=O)O`: 108%; `O=c1cc(CNc2cc(F)cc(F)c2)c2ccc(I)cc2[nH]1`: -32.6% (active).
Next, `O=[N+]([O-])c1cccc(-c2nc3sccn3c2-c2ccnc(NCCCNS(=O)(=O)c3ccc(Br)cc3)n2)c1`: 19.2%; `C=C1C(=O)O[C@H]2[C@H]1CC/C(COC(=O)NCc1ccc(Cn3c(=O)sn(-c4ccccc4)c3=O)cc1)=C\CC[C@@]1(C)O[C@@H]21`: -25.2% (active).
As to `C[C@]12CCC3c4ccc(O)cc4C[C@@H](CCCCCCCCCS(=O)CCCC(F)(F)C(F)(F)F)C3C1CC[C@@H]2O` (stereo not given in full), the growth was 73.3%.
As for `CCCCNCC(O)c1cc2c(Cl)cc(Cl)cc2c2cc(C(F)(F)F)ccc12` (stereo not given), the growth was -59.2% (active).
For the molecule `Cc1c(O)cc(-c2cnc(N/N=C/c3ccccc3)s2)c(O)c1C`, the growth is 19.1%.
As for `O=C(C[P+](c1ccccc1)(c1ccccc1)c1ccccc1)c1ccccc1`, the growth is 93.1%.
Next, `NS(=O)(=O)c1cnccc1-n1ccc(=O)c(S(N)(=O)=O)c1`: 55.9%; `COc1c(O[C@@H]2OC(CO)[C@H](O)[C@H](O)C2O)cc2oc3cc(O)c(CC=C(C)C)c(O)c3c(=O)c2c1CC=C(C)C` (stereo not given in full): 94.4%; `CNCc1cccc2c1OCCOCCOCCNS(=O)(=O)c1ccc(cc1)-c1cnc(N)c(n1)C(=O)N2`: -10.8% (active).
For the molecule `Cn1c(=O)c(C#N)c(-c2ccco2)n2c(S(=O)(=O)Cc3ccccc3)nnc12`, the growth was 103%.
Regarding `COc1ccc2nc3cc(Cl)ccc3c(NCCCNCCC(C)O)c2c1` (stereo not given), the growth is -38.1% (active).
To `COc1ccc(-c2cc(-c3cc(OC)c(OC)c(OC)c3)c(C#N)c(=O)n2CCCCC(=O)O)cc1` belongs 103%; to `c1cc(OCCN2CCCCCC2)ccc1CNc1ccc2nc(CCC3CCCCC3)[nH]c2c1`, 22.9%; to `CCCCC1=c2c([nH]c3ccc(OC)cc23)=NC2C=CC=NC12` (stereo not given), 80.5%.
To `COc1ccc(C(=O)Nn2c(NCC(=O)N3c4ccccc4Sc4ccccc43)nnc2-c2ccc(O)cc2)cc1` belongs 94.3%; to `CN1C(=O)C2(SCC(C(=O)NCc3ccccc3)N2C(=O)C2CCCCC2)c2ccccc21` (stereo not given), 80.4%.
To `COc1ccc(CN2C(=O)/C(=C\c3cc(OC)c(OC)c(OC)c3)c3cc(OC)ccc32)cc1` belongs -27.2% (active); to `COc1cnc2c(c1)C(=O)c1c-2n(CCCNC(C)C)c(=O)c2cc([N+](=O)[O-])ccc12`, -65% (active); to `COc1cccc2c1C(=O)c1c(O)c3c(c(O)c1C2=O)C[C@@](O)(/C(C)=N/NC(=O)c1cccc([N+](=O)[O-])c1)C[C@@H]3OC1CC(N)C(O)C(C)O1` (stereo not given in full), -45.1% (active).
Regarding `Oc1ccc(-c2nc(-c3ccc4oc5ccc(-c6[nH]c(-c7ccc(O)cc7)nc6-c6ccccc6)cc5c4c3)c(-c3ccccc3)[nH]2)cc1`, the growth is 39.9%.
To `Cc1cccc(/C=C2\CN(C(=O)OC(C)(C)C)C/C(=C\c3cccc(C)c3)C2=O)c1` belongs 90.2%; to `Nc1nc(Nc2ccc(F)cc2)nn1C(=O)c1cc(Cl)ccc1Cl`, 65.1%; to `COc1ccc(/C=C2\COc3ccc(O)cc3C2=O)c(OC)c1`, 11.2%.
As for `COc1cc(-c2nn(-c3ccc(NC(=O)Nc4cc(C(F)(F)F)cc(C(F)(F)F)c4)cc3)cc2-c2ccncc2)ccc1Cl`, the growth is 4.78% (active).
Regarding `C=C(C)[C@@H]1CC[C@]2(C(=O)N3CCN(C)CC3)CC[C@]3(C)[C@H](CC[C@@H]4[C@@]5(C)C/C(=C/c6ccco6)C(=O)C(C)(C)[C@@H]5CC[C@]43C)[C@@H]12`, the growth is 64.2%.
To `Oc1ccc2c(c1)CCc1ccccc1-2` belongs 103%; to `Clc1ccc2c(NC3CCC(NC4CCCCC4)CC3)ccnc2c1` (stereo not given), 67.3%.
